Many of the other results were omitted from the sample, so hits are more common in it than they were.
TDP1 cell CPT – qHTS for Inhibitors of human tyrosyl-DNA phosphodiesterase 1 (TDP1): qHTS in cells in presence of CPT; chicken DT40 Tdp1-/-;hTDP1 cells + 20 nM CPT, ATP luminescence, 48 h; Potency, µM (series often up to 46.2 µM), without a hit: top-dose activity change, negative = growth inhibition, hits mostly inhibitors; 12% of 420,000 active; AID 686979, 2013; further: potency means the concentration at half of the fitted maximal effect; nearly all actives have a fitted effect of over 55% in size
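Chicken DT40 Tdp1-/- cells complemented with human TDP1, 400 cells/well, exposed to compounds plus 20 nM camptothecin for at least 48 h at 37 C; viability read as ATP content by CellTiter-Glo luminescence.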
TDP1 cell noCPT – qHTS for Inhibitors of human tyrosyl-DNA phosphodiesterase 1 (TDP1): qHTS in cells in absence of CPT | DT40 Tdp1-/- hTDP1 cells, no CPT, ATP luminescence, 48 h | 15% of 420,000 active | Potency, µM (titrated, usually from 46.2 µM), for the others: at the top dose activity change, negative = growth inhibition, hits mostly inhibitors | AID 686978, 2013; further: potency means the concentration at half of the fitted maximal effect; nearly all actives have a fitted effect of over 55% in size
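No-CPT arm: Tdp1-/-;hTDP1 DT40 cells (400/well) plus compounds, incubated ≥48 hr at 37 °C. Readout CellTiter-Glo luminescence.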
HT1080 IDH1KD tx – qHTS for induction of synthetic lethality in tumor cells producing 2HG: qHTS for the HT-1080-IDH1KD cell line. HT-1080 IDH1 knockdown viability, ATP luminescence, 48 h. Potency, µM (doses to about 46.1 µM), without a hit: top-dose activity, negative = toxicity, usual class: cytotoxic. 2% of 360,000 active. AID 686971, 2013;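 further: potency means the concentration at half of the fitted maximal effect; 0% = DMSO wells and -100% = cell-free medium wells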
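In this qHTS, HT-1080 cells depleted of IDH1 are exposed for 48 h at 37 °C to compound titrations. Toxicity is scored from CellTiter-Glo luminescence, with DMSO as full viability and medium alone as none.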
12-LOX inh – Primary qHTS assay for inhibitors of human arachidonate 12S-lipoxygenase (ALOX12): Round 2. purified 12hLO, xylenol orange hydroperoxide absorbance. Potency, µM (series often up to 108 µM), for inactives: at the highest dose activity change, negative = inhibition, most hits filed as inhibitors. 1.1% of 580,000 active; further: potency means the concentration at half of the fitted maximal effect
Target sequence (P18054 whole entry, looked up): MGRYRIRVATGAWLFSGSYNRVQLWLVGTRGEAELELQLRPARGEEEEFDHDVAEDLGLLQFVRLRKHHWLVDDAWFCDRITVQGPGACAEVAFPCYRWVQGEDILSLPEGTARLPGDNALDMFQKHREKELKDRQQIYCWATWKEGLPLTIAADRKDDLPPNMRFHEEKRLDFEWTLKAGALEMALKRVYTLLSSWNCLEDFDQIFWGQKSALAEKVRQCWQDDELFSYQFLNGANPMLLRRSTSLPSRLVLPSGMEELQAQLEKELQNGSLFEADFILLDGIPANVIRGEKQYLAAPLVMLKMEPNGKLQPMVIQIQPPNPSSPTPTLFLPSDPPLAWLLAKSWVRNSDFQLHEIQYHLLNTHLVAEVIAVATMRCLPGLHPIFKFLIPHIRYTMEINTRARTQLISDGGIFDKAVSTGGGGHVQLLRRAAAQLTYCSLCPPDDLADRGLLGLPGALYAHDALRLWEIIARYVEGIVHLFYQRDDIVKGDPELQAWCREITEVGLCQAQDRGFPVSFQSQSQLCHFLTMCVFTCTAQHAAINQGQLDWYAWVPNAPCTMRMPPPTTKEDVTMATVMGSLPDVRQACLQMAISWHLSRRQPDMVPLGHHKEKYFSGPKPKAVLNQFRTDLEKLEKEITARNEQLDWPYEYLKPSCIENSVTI
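Purified human 12hLO (150 nM final) in 25 mM Hepes, 0.01% Triton X-100, pH 7.0 was preincubated 15 min at room temperature with compound. Then 40 uM arachidonic acid was added, 30 min. Hydroperoxide was read by Fe-XO absorbance ratio 573/405 nm.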
HT1080NT lethal – qHTS for induction of synthetic lethality in tumor cells producing 2HG: qHTS for the HT-1080-NT fibrosarcoma cell line; HT-1080-NT fibrosarcoma viability, CellTiter-Glo ATP luminescence, 48 h; Potency, µM (top dose mostly 46.1 µM), without a hit: at the top dose activity, negative = less viability, actives largely listed as cytotoxic; 1.6% of 360,000 active; AID 686970, 2013;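 further: NT is the 2HG producing partner of a matched IDH1 knockdown line; potency means the concentration at half of the fitted maximal effect; 0% = DMSO-treated cells and -100% = media-only wells without cells; nearly all actives have a fitted effect of over 55% in size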
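Viability of the 2HG-overproducing fibrosarcoma line after 48 hours of compound exposure at 37 degrees C was determined by luminescence with CellTiter-Glo, and concentration-effect curves were then fitted and categorized.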
IL-1B inflam inh – qHTS for Inhibitors of Inflammasome Signaling: IL-1-beta AlphaLISA Primary Screen; activity change, % at 57.5 µM; AID 743279, 2014; THP-1 LPS/ATP IL-1B secretion, AlphaLISA, 16 h; hits give low values; 4.7% of 360,000 active; in the data active means activity change below about -50%; inconclusive means mostly about -30% to -49%
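Secreted IL-1B measured by AlphaLISA bead assay after 16 h compound exposure of THP-1 cells; compounds (final up to 57.5 uM) added 1 h before LPS (250 ng/mL) and ATP (1.25 mM) stimulation; lower signal means less secretion.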
Starred values were filed as active, the others as inactive; u = inconclusive; x = no result shown; [ ] = remark or other dose. Unless noted, the call rests on the fitted dose curve; in most records, active means well fitted curve in the direction sought with a large enough effect; inconclusive means small, poorly fitted or top-dose-only effect, or another doubt; inactive means no such curve, though single readings can be large; an effect the other way counts as inactive or inconclusive. Unless noted, on the % scale 0 is the no-effect control and ±100 the full control effect.

SMILES	TDP1 cell CPT	TDP1 cell noCPT	HT1080 IDH1KD tx	12-LOX inh	HT1080NT lethal	IL-1B inflam inh
CN(C)C(=O)CN1C(=O)CO[C@H](c2ccc(NC(=O)c3cccc(C#N)c3)cc2)[C@H]1CO	x	x	x	5.6%	x	x
Cc1ccc(-c2csc(NC(=O)c3ccc(Cl)c(N4CCCC4=O)c3)n2)cc1	x	x	x	-18.1%	x	x
Cc1ccc(C(=O)NCC(c2ccc3c(c2)OCO3)N2CCOCC2)cc1C (configuration not stated)	20.6µM*	10.3µM*	x	-0.5%	x	x
CCc1c(C(=O)Nc2ccccc2)c(C)[nH]c(=S)c1C#N	0.0%	-7.2%	-4.8%	3.98µM*	1.7%	7.1
CC[C@]12c3[nH]c4ccc(Cl)cc4c3CCN1C(=O)[C@@H](CC(=O)NCCN1CCOCC1)C[C@@H]2C(=O)N1CCN(C(=O)c2ccco2)CC1	-12.0%	-1.6%	0.3%	-5.9%	0.0%	-6.7
CCN(CC)c1ccccc1/C=C/[n+]1ccc(CCCCI)c2ccccc21	0.631µM*	0.562µM*	x	x	x	x
CCOC(=O)c1ccccc1NC(=O)N(C(C)C)C1CCN(C(C)=O)CC1	14.6µM*	14.6µM*	x	7.0%	x	x
CC(=O)N1CCSc2ccc(S(=O)(=O)NCCc3ccc(Cl)cc3)cc21	16.4µM*	u	u	-11.8%	0.6%	9.3
Cc1ccc(NC(=O)Cn2c(=O)oc3cc(S(=O)(=O)N4CCC(C)CC4)ccc32)cc1C	14.6µM*	u	u	13.0%[57.4 µM]	u	19.5
CSCCC(NC(=O)c1ccc(Cl)cc1Cl)C(=O)N1CCCCCCC1 (configuration not stated)	u	23.1µM*	-5.0%	u	-7.8%	-7.0
CCOC(=O)c1cc(-c2ccccc2)n(CCC(=O)Nc2nc3c(C)cccc3s2)c1C	13µM*	13µM*	x	u	x	x
O=C(Nc1ccc(F)cc1)OCc1cn(Cc2cccc(Cl)c2)nn1	x	x	x	0.0%	x	x
Cc1nc2cccnc2n1CC1CCCN(S(=O)(=O)c2ccccc2)C1 (configuration not stated)	x	x	x	50.7%	x	x
Cc1cc(C)n2nc(C(=O)N3CCC4(CC3)C(=O)Nc3ccccc34)cc2n1	x	x	x	29.2%	x	x
COc1ccc(CCNc2nc3ccccc3n3cnnc23)cc1OC	-26.0%	u	7.7%	-4.0%	12.9%	-4.2
Cc1ccc(-c2nnn3c2nc(NCCc2ccc(S(N)(=O)=O)cc2)c2ccccc23)cc1	-19.2%	u	u	-9.1%	u	28.1
Cc1ccc(Cc2c(-c3ccc(C)cc3)nc3c(C)cc(Br)cn23)cc1	16.4µM*	16.4µM*	-29.7%	u	u	0.0
COc1cccc(CN2C(=O)CCCCC2C(=O)NCCc2nc3ccccc3n2C)c1 (configuration not stated)	x	x	x	27.8%	x	x
CN(C(=O)COC(=O)/C=C/c1cn(-c2ccccc2)nc1-c1ccc2c(c1)OCCO2)C1CCS(=O)(=O)C1 (configuration not stated)	u	14.6µM*	-1.9%	-2.1%	-2.8%	u
O=C(CCc1ncc(-c2ccccc2F)o1)Nc1ccccc1O	x	x	x	1.1%	x	x
O=S(=O)(c1ccc(NC(=S)N/N=C/c2c3ccccc3cc3ccccc23)cc1)N1CCOCC1	2.59µM*	3.66µM*	u	u	u	-10.9
COC(=O)C(NC(=O)c1ccccc1Cl)(Nc1nc(C2CC2)cs1)C(F)(F)F (configuration not stated)	x	x	x	3.9%	x	x
COc1ccc(NC(=O)Cn2c(=O)oc3cc(S(=O)(=O)N4CCCC4)ccc32)cc1	-18.2%	-20.2%	6.3%	10.1%	0.0%	-8.8
Cc1ccc(C)c(NC(=O)Cn2c(=O)n(CCC(=O)NCc3ccc4c(c3)OCO4)c(=O)c3ccccc32)c1	-17.1%	-13.9%	x	-2.0%	x	x
COc1ccc(C(=O)CC(=O)C(=O)Nc2cc(OC)ccc2OC)cc1	-1.7%	u	22.2%	0.0%	3.9%	18.3
SMILES	TDP1 cell CPT	TDP1 cell noCPT	HT1080 IDH1KD tx	12-LOX inh	HT1080NT lethal	IL-1B inflam inh
O=C(CC1NCCNC1=O)OCC1CCCO1 (configuration not stated)	x	x	x	-3.3%	x	x
O=C(NCc1ccc2c(c1)CCN2C(=O)c1ccc(F)cc1)c1ccco1	20.6µM*	u	x	u	x	x
c1ccc(-c2nc(C34CC5CC(CC(C5)C3)C4)co2)cc1	x	x	x	-58.9%	x	x
O=C(COc1ccccc1)Nc1cccc(S(=O)(=O)N2CCCC2)c1	-17.8%	-26.6%	3.9%	-23.3%	4.0%	-2.4
COC(=O)CC1Oc2ccccc2-n2cc(-c3ccc(Cl)cc3)nc21 (configuration not stated)	7.31µM*	1.84µM*	x	-11.1%	x	x
CCC(NC(=S)NCc1ccc(F)cc1)c1ccccc1 (configuration not stated)	u	u	-0.2%	u	-11.3%	-6.6
CCOC(=O)c1cc(-c2ccccc2)n(CCCC(=O)Nc2cccc(C)c2C)c1C	16.4µM*	u	x	-11.7%	x	x
Cc1ccc(-c2nc(-c3ccccn3)no2)cc1	7.31µM*	8.2µM*	6.51µM*	-10.2%	5.17µM*	0.0
c1ccc(-c2nnc(N3CCOCC3)nc2-c2ccccc2)cc1	16.4µM*	u	-2.7%	-25.6%	2.7%	-9.4
CC(C)(C)S(=O)N1Cc2cc(C(=O)NCC(F)(F)F)nc(-c3cccc(-c4cccc(F)c4)c3)c2[C@@H]1CCO (some centres not stated)	18.4µM*	18.4µM*	20.6µM*	-11.1%	u	-2.2
CC(C)CNC(=O)COC(=O)c1ccc(Cl)c(S(=O)(=O)N2CCc3ccccc32)c1	-3.2%	-5.2%	-9.0%	-7.0%	6.1%	25.3
COc1ccc(C(=O)N(Cc2ccc(N(C)C)cc2)Cc2ccco2)cc1Cl	16.4µM*	14.6µM*	x	0.0%	x	x
Cc1cccc(Nc2nc(N)c([N+](=O)[O-])c(N3CCOCC3)n2)c1	-1.7%	u	-8.8%	-17.6%	0.9%	-21.6
Cc1nn(Cc2ccc(Cl)cc2)c(C)c1NC(=O)c1cc(-c2ccc3c(c2)OCO3)on1	23.1µM*	14.6µM*	x	-11.9%	x	-23.8
CCCOC(=O)c1cc2ccccc2[nH]1	x	x	x	18.7%	x	x
